# Marburg entry inh: qHTS for inhibitors of binding or entry into cells for Marburg Virus | 1.8% of 300,000 active | AID 540276, 2011 | Potency, µM (series often up to 37.8 µM), for inactives: at the top dose activity change, negative = inhibition, most hits filed as inhibitors | Marburg virus pseudotyped entry inhibition, cell reporter; calls by dose curve; tested in HEK293 cells; further: potency means the concentration at half of the fitted maximal effect
# HCMV antiviral: qHTS Assay for inhibitors of the human cytomegalovirus (HCMV). 4.5% of 410,000 active. AID 1259415, 2018. HFF cells, HCMV-luciferase reporter, 72 h; stronger effect = lower value. activity change, negative = inhibition, % at 57.5 µM; in the data active means activity change below about -60%; inconclusive means no clear call, values can overlap the other calls; inactive means above about -39%
#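 Luciferase read-out from HCMV-luciferase-infected HFFs (MOI 1 PFU/cell) 72 h post infection at 37C; compounds added after 16 h cell attachment; activity normalized between buffer-only basal and Salinomycin (10uM) inhibitor controls.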
# FBPA Giardia inh: qHTS Assay for Inhibitors of Fructose-1,6-bisphosphate Aldolase from Giardia Lamblia | 0.71% of 290,000 active | purified Giardia FBPA | A8B2U2 | Potency, µM (highest dose often 59.6 µM), without a hit: at the highest dose activity, negative = inhibition, most hits filed as inhibitors; further: potency means the concentration at half of the fitted maximal effect; nearly all actives have a fitted effect of over 55% in size
# Target sequence (A8B2U2 whole entry, looked up): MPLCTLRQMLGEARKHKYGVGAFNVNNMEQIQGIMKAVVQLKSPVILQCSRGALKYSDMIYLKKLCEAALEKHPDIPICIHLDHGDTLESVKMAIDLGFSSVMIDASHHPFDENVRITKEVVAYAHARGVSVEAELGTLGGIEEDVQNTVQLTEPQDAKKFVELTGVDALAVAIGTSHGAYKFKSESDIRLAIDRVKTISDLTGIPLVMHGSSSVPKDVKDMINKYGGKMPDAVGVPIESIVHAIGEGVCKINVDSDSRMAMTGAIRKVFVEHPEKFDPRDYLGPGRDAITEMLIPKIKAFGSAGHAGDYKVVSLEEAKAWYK
#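 40 nM FBPA preincubated 10 min at RT with compound (up to 57.5 uM final), then substrate plus GAPDH/TPI/NAD/arsenate coupling and diaphorase/resazurin added. Fluorescence read after 20 min at RT, 525/598 nm.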
# HCV inhibitor: qHTS Assay for Inhibitors of Hepatitis C Virus (HCV) | Huh7.5.1 HCVcc-Cre infection, luciferase reporter, 44 h | AID 651820, 2012 | Potency, µM (top dose mostly 41.8 µM), for inactives: at the top dose activity change, negative = inhibition, most hits filed as inhibitors | 3.4% of 340,000 active; further: potency means the concentration at half of the fitted maximal effect
#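 After 44 h co-culture of compound, cells and HCVcc-Cre (~0.5 moi), substrate is added for 15 min at room temperature and luciferase measured over 15 sec. Cells were seeded at 1,000/well and pre-cultured 4 h.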
# LASV entry inh: qHTS for Inhibitors of binding or entry into cells for Lassa Virus; Lassa virus pseudotype entry inhibition, cell reporter; Potency, µM (doses to about 37.9 µM), for the others: at the top dose activity change, negative = inhibition, hits mostly inhibitors; 1.2% of 300,000 active; AID 540256, 2011; calls by dose curve; tested in HEK293 cells; further: potency means the concentration at half of the fitted maximal effect; nearly all actives have a fitted effect of over 50% in size
# FMDV inh: High Throughput Screening for Foot and Mouth Disease Virus Antivirals. FMDV antiviral cell-based qHTS. Potency, µM (highest dose often 57.9 µM), inactives show at the top dose activity change, negative = inhibition, actives largely listed as inhibitors. 1.2% of 410,000 active. AID 1159524, 2015; calls by dose curve; tested in HEK293T cells; further: read-out not given here; potency means the concentration at half of the fitted maximal effect; nearly all actives have a fitted effect of over 45% in size
# * = called active by the depositor; ? = inconclusive; . = no result given; [ ] = another dose, or the depositor's remark. Shown are actives, neighbours in structure and some others; about 8.3% of the full set was active somewhere. Unless noted, the call rests on the fitted dose curve; in most records, active means well fitted curve in the direction sought with a large enough effect; inconclusive means small, poorly fitted or top-dose-only effect, or another doubt; inactive means no such curve, though single readings can be large; an effect the other way counts as inactive or inconclusive. On the % scale 0 is the no-effect control and ±100 the full control effect.
SMILES,Marburg entry inh,HCMV antiviral,FBPA Giardia inh,HCV inhibitor,LASV entry inh,FMDV inh
Fc1ccc(N2CCN(Cc3ccc4c(c3)CN(Cc3cccn3-c3ncccn3)CCO4)CC2)cc1,.,.,.,.,.,-12%
Cc1nc2ccccc2n1Cc1ccc(Cl)cc1,.,-89*,0%,?,.,?
Cc1ccc([N+](=O)[O-])c(OCCN2CCCCCC2)c1,?,-78*,-14%,-9%,-19%,-10%
COc1ccc(OC)c(CN2CCCC(C(=O)c3ccccc3SC)C2)c1 (centres undefined),2.5µM*,-63*,3%,10µM*,?,?
Fc1ccc(-c2nnn(Cc3ccccc3Cl)n2)cc1,?,5,7%,2µM*,?,52%
Cc1ncc2c(c1CNC(=O)c1ccc3c(c1)OCO3)CCN(C(=O)c1ccoc1)C2,.,.,.,.,.,3%
Cc1nc(NCc2ccco2)c2c(C)c(C)sc2n1,?,-105*,?,10µM*,8%,?
CC(NC1CCCCC1)C(O)C12CC3CC(CC(C3)C1)C2 (centres undefined),7.3µM*,-23,-1%,?,?,-14%
CC(C)Cn1c(=O)c2c(nc3n2CCCN3CCc2ccccc2)n(C)c1=O,?,11,1%,10µM*,-21%,?
Oc1ccccc1C1CCCCC1c1ccccc1 (centres undefined),-30%,-68*,-5%,-9%,-22%,-7%
Nc1nc2c(C(=O)N3CCCC3)nnn2c2ccccc12,.,12,.,.,.,.
Cc1cccc(C2(c3cccc(C)c3)CC2C(=O)Nc2ccc([N+](=O)[O-])cc2O)c1 (centres undefined),13µM*,-104*,?,?,?,?
COC(=O)C/C=C\[C@@H](C)[C@@H](/C=N\O[C@@H](C)CN1CCCc2nc(C)c(C)cc21)OC,.,.,-3%[12.9 µM],.,.,.
CCCNC(=O)COC(=O)c1ccccc1C(=O)c1ccc(Cl)c([N+](=O)[O-])c1,3.2µM*,-113*,-4%,?,?,11µM*
CCOC(=O)c1c(C)oc2c1c(C=NCCO)c(O)c1ccccc12,?,9,2µM*,-8%,?,?
c1nc(N2CCOCC2)c2c3c(sc2n1)CCCC3,4%,-65*,-13%,?,0%,?
Cc1cc(Oc2cccc3c2S(=O)(=O)N([C@H](C)c2ccccc2)C[C@@H](COCc2ccccc2)O3)cc(C)c1C,.,-93*,.,.,.,.
COc1ccc(N(C)C(=O)NCc2noc3ccc(C)cc23)c(OC)c1,.,-82*,.,.,2%[46.1 µM],-14%
COc1ccccc1NCCC(=O)OCC(=O)NC1CCCCC1,?,-35,-16%,7%,17%,-12%
Cc1occc1C(=O)Nc1cccc(C(F)(F)F)c1,-13%,-11,-6%,-27%,0%,2%
COc1ccc(NC(=O)c2cccc(S(=O)(=O)Nc3ccc(Br)cc3)c2)cn1,?,-90*,4%,?,?,-15%
O=C(NCc1ccccc1)c1c2c(nc3ccccc13)C(=O)N(C1CCCCC1)C2,.,19,.,.,?,-24%
O=Nc1ccccn1,.,26,.,.,.,.
CN(Cc1ccc(Cl)c(Cl)c1)C(=O)c1ccccc1SCC(=O)N1CCCC1,-17%[46.1 µM],-99*,.,-19%,-12%,-16%
COc1ccc(CNC(=O)c2ccc3c(c2)N(Cc2ccccc2C)C(=O)c2ccccc2S3=O)cc1 (centres undefined),.,-27,.,.,-22%[46.1 µM],-15%
SMILES,Marburg entry inh,HCMV antiviral,FBPA Giardia inh,HCV inhibitor,LASV entry inh,FMDV inh
CS(=O)(=O)Nc1c(O)ccc2c1CCCC2C1=NCCN1 (centres undefined),.,.,.,.,.,-3%
CC(=O)Nc1ccc(S(=O)(=O)N2CCN(CCCOc3ccccc3Cl)CC2)cc1,21%,-67*,-5%,7%,22%,12%
Cc1ccccc1C(=O)NC(C)c1nnc2n1CCN(Cc1ccccc1F)CC2 (centres undefined),.,.,.,.,.,-11%
COc1cccc(CNC(=O)CN2C(=O)CSc3ccc(S(=O)(=O)N(C)C)cc32)c1,.,-4,.,.,?,-17%
Cc1ccnc2c1ccc1cccnc12,?,-98*,.,2.2µM*,?,-8%
CC1(C)NC(=O)N(CCCOc2ccc(Br)cc2Cl)C1=O,-8%,20,4%,?,88%[14.3 µM],8%
O=C(NC1CCCC1)O[C@@H]1C(=O)c2cc(Br)ccc2O[C@H]1c1ccc2c(c1)OCO2,.,.,2%,.,.,.
CCOC(=O)c1c(NC(=O)C(Sc2ccccc2)c2ccccc2)sc(C(=O)N(C)C)c1C (centres undefined),?,-8,-16%,?,16µM*,0%
Cc1ccc(S(=O)(=O)C(CNC(=O)COc2ccccc2)c2ccco2)cc1 (centres undefined),.,-1,.,.,-29%[46.1 µM],-3%
CCOCCn1ccc2c(OCC(=O)Nc3cc(OC)ccc3OC)cccc2c1=O,?,-37,.,8.9µM*,?,?
Cc1ccc(C(=O)Nc2ccc(F)c(S(=O)(=O)N3CCOCC3)c2)s1,.,-3,.,?,.,?
CCCCN1CC(COCc2ccccc2)Oc2cccc(N3CCCC3)c2S1(=O)=O (centres undefined),.,-10,.,?,.,8%
COc1ccc(Cl)cc1NC(=O)NCCn1c(=O)oc2ccc(C)cc21,9%[46.1 µM],-22,.,.,-24%[46.1 µM],1%
CCOC(=O)c1ccc(Nc2nc3nonc3nc2Nc2cccc(C)c2C)cc1,?,-97*,.,.,?,?
CC(=O)N1CCN(c2ccc(NC(=O)c3ccc(N4CCCC4)c([N+](=O)[O-])c3)cc2Cl)CC1,?,-71*,2%,10µM*,?,.
Cc1[nH]c2ccccc2c1SCc1nnc(SCc2ccccc2)n1C,?,-33,0%,-1%,-24%,-25%
C1CCN2CC3CC(CN4CCCC[C@@H]34)C2C1 (some centres undefined),.,.,3%,.,.,.
COc1ccc2c(c1)c(C(C)=O)c(C)n2-c1ccccc1,3%,-1,-1%,?,4%,.
FC(F)(F)c1cccc(Nc2nc3nonc3nc2Nc2ccc(Cl)cc2)c1,?,-98*,.,.,?,?
c1ccc(-[n+]2nc(Nc3cccc4ccccc34)sc2-c2c3ccccc3cc3ccccc23)cc1,.,.,.,3.5µM*,.,-9%
O=C1/C(=C/c2ccncc2)SC(=S)N1Nc1ccccc1,?,100,-24%,10%,-11%,20µM*
COc1cc(/C=C2/C(=O)N(C)C(=S)N2C)ccc1OCc1cccc(F)c1,7%[46.1 µM],-68*,2%,?,-7%[46.1 µM],-1%
COc1ccc(NC(=O)c2n[nH]c(=O)c3ccccc23)cc1S(=O)(=O)N1CCCCC1,?,-17,-1%,11µM*,?,?
Cc1ccc(Cc2c(-c3cccc(Br)c3)nc3c4ccccc4ccn23)cc1,.,79,.,.,.,.
